Source: PubChem BioAssay (NCI)
This is part of a sample that, as a whole, favours compounds with a hit. Of some 83,000 tested, about 20% had one in any assay.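 Method: cells in 96-well plates; compound added at one concentration; 48 h incubation; percent growth measured; values under 10 scored active.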 Activity calls are given as the source filed them.

Key:
Test in all cases: NCI-60 one-dose screen, 48 h (100 = growth as untreated, 0 = no growth, -100 = all killed)
Details in all cases: 10 µM unless noted
SK-MEL-2 melanoma = test system: SK-MEL-2 melanoma
EKVX NSCLC = test system: EKVX NSCLC
SN12C renal = test system: SN12C renal
UO-31 renal = test system: UO-31 renal
TK-10 renal = test system: TK-10 renal
ACHN renal = test system: ACHN renal
CAKI-1 renal = test system: CAKI-1 renal
A498 renal = test system: A498 renal
CCRF-CEM leukemia = test system: CCRF-CEM leukemia
MOLT-4 leukemia = test system: MOLT-4 leukemia
SR leukemia = test system: SR leukemia
RPMI-8226 leukemia = test system: RPMI-8226 leukemia
OVCAR-8 ovarian = test system: OVCAR-8 ovarian
OVCAR-4 ovarian = test system: OVCAR-4 ovarian
SK-OV-3 ovarian = test system: SK-OV-3 ovarian
IGROV1 ovarian = test system: IGROV1 ovarian
OVCAR-3 ovarian = test system: OVCAR-3 ovarian
HS 578T breast = test system: HS 578T breast
NCI/ADR-RES ovarian = test system: NCI/ADR-RES ovarian
OVCAR-5 ovarian = test system: OVCAR-5 ovarian

Measured: growth

COc1cc2c(cc1-c1c(C)noc1C)ncc1nc(-c3ccccn3)n([C@H](C)COC(F)F)c12
inactive: SK-MEL-2 melanoma 76.3% | EKVX NSCLC 59% | SN12C renal 62.8% | UO-31 renal 18.8% | TK-10 renal 33% | ACHN renal 40.1% | CAKI-1 renal 34.2% | CCRF-CEM leukemia 41% | MOLT-4 leukemia 44.4% | SR leukemia 27.8% | OVCAR-8 ovarian 35.1% | OVCAR-4 ovarian 52.6% | IGROV1 ovarian 52.6% | OVCAR-3 ovarian 47.4% | NCI/ADR-RES ovarian 33.6%
active: A498 renal -12.2% | RPMI-8226 leukemia 8.62% | SK-OV-3 ovarian 9.97% | HS 578T breast 3.88%

Cc1ccc(O)c(N2C(=NCc3ccco3)NS(=O)(=O)c3cnccc32)c1
inactive: SK-MEL-2 melanoma 106% | EKVX NSCLC 101% | SN12C renal 101% | UO-31 renal 91.2% | TK-10 renal 124% | ACHN renal 106% | CAKI-1 renal 68.4% | A498 renal 109% | CCRF-CEM leukemia 61.2% | MOLT-4 leukemia 87.9% | SR leukemia 71.3% | OVCAR-8 ovarian 64.5% | OVCAR-5 ovarian 92.4% | OVCAR-4 ovarian 107% | SK-OV-3 ovarian 117% | IGROV1 ovarian 94.2% | OVCAR-3 ovarian 96.9% | HS 578T breast 113% | NCI/ADR-RES ovarian 95.2%

Cc1ccc(C2Oc3ccccc3C3CC(c4cccs4)=NN32)cc1 (stereo not given)
inactive: SK-MEL-2 melanoma 98.2% | EKVX NSCLC 80.9% | SN12C renal 92.5% | UO-31 renal 65.3% | TK-10 renal 108% | ACHN renal 98.7% | CAKI-1 renal 82.3% | A498 renal 107% | CCRF-CEM leukemia 95.3% | MOLT-4 leukemia 97.5% | SR leukemia 102% | OVCAR-8 ovarian 99.7% | OVCAR-5 ovarian 102% | OVCAR-4 ovarian 93.6% | SK-OV-3 ovarian 90.1% | IGROV1 ovarian 80.2% | OVCAR-3 ovarian 100% | HS 578T breast 86.7% | NCI/ADR-RES ovarian 96.6%

O=S(=O)(Nc1ccc(Br)c(Cl)c1)c1ccc(-c2cnc(C3CC3)o2)cc1
active: A498 renal -18.2% | OVCAR-3 ovarian -19.6% | HS 578T breast 10% | NCI/ADR-RES ovarian -15.2%
inactive: SK-MEL-2 melanoma 34.4% | EKVX NSCLC 33.9% | SN12C renal 41.1% | UO-31 renal 47.5% | TK-10 renal 51.5% | ACHN renal 46.4% | CAKI-1 renal 30.9% | CCRF-CEM leukemia 19.3% | MOLT-4 leukemia 27.6% | RPMI-8226 leukemia 20.5% | OVCAR-8 ovarian 20.4% | OVCAR-5 ovarian 29.4% | OVCAR-4 ovarian 46.3% | SK-OV-3 ovarian 36.3% | IGROV1 ovarian 26.8%

NC(=O)c1cc(I)ccc1NC(=O)/C=C/c1ccccc1Cl
inactive: SK-MEL-2 melanoma 75.1% | EKVX NSCLC 28% | SN12C renal 40.7% | UO-31 renal 30.6% | TK-10 renal 62.3% | ACHN renal 56.2% | CAKI-1 renal 13% | A498 renal 62.4% | MOLT-4 leukemia 10.4% | OVCAR-8 ovarian 31.3% | IGROV1 ovarian 77.5%
active: CCRF-CEM leukemia -19.6% | SR leukemia -30.4% | RPMI-8226 leukemia -11.5% | OVCAR-4 ovarian 9.92% | SK-OV-3 ovarian 4.87% | OVCAR-3 ovarian -40.8% | HS 578T breast -17.6% | NCI/ADR-RES ovarian 8.88%

c1ccc(Cn2cc(-c3nc4ccccc4s3)c3cccnc32)cc1
inactive: SK-MEL-2 melanoma 102% | EKVX NSCLC 80.5% | SN12C renal 94.5% | UO-31 renal 76.7% | TK-10 renal 118% | ACHN renal 105% | CAKI-1 renal 92.9% | A498 renal 104% | CCRF-CEM leukemia 112% | MOLT-4 leukemia 105% | SR leukemia 112% | OVCAR-8 ovarian 106% | OVCAR-5 ovarian 103% | OVCAR-4 ovarian 90.9% | SK-OV-3 ovarian 96.1% | IGROV1 ovarian 94.3% | OVCAR-3 ovarian 95.6% | HS 578T breast 110% | NCI/ADR-RES ovarian 98.6%

CCOC(=O)C(C)(C#N)C1C=CCCC1 (stereo not given)
inactive: SK-MEL-2 melanoma 96.5% | EKVX NSCLC 96.7% | SN12C renal 95% | UO-31 renal 84% | TK-10 renal 83.2% | ACHN renal 92.3% | CAKI-1 renal 75.1% | A498 renal 63.2% | CCRF-CEM leukemia 84.6% | MOLT-4 leukemia 98% | RPMI-8226 leukemia 92.9% | OVCAR-8 ovarian 98.8% | OVCAR-5 ovarian 68.2% | OVCAR-4 ovarian 91.5% | SK-OV-3 ovarian 95.1% | IGROV1 ovarian 94.8% | OVCAR-3 ovarian 90.6% | HS 578T breast 84.1% | NCI/ADR-RES ovarian 91.9%

CC(C)CC1C(=O)N2CCC[C@H]2C2(O)O[C@](NC(=O)C3C=C4c5cccc6[nH]c(Br)c(c56)C[C@H]4N(C)C3)(C(C)C)C(=O)N12 (stereo not given in full)
inactive: SK-MEL-2 melanoma 77.4% | EKVX NSCLC 54.6% | SN12C renal 40.3% | UO-31 renal 36.2% | TK-10 renal 54.6% | ACHN renal 43.6% | CAKI-1 renal 61.1% | A498 renal 76.5% | CCRF-CEM leukemia 58.3% | MOLT-4 leukemia 15.9% | SR leukemia 28.6% | RPMI-8226 leukemia 11.1% | OVCAR-8 ovarian 63.3% | OVCAR-5 ovarian 69.6% | OVCAR-4 ovarian 41% | IGROV1 ovarian 59% | HS 578T breast 89.7% | NCI/ADR-RES ovarian 57.7%

Cn1cc(C(=O)c2nc(-c3c[nH]c4ccc(Br)cc34)no2)c2cc(F)ccc21
inactive: SK-MEL-2 melanoma 97.5% | EKVX NSCLC 73.2% | SN12C renal 92.8% | UO-31 renal 68.8% | TK-10 renal 115% | ACHN renal 89.6% | CAKI-1 renal 80.1% | A498 renal 107% | CCRF-CEM leukemia 100% | MOLT-4 leukemia 94.8% | SR leukemia 101% | RPMI-8226 leukemia 99.5% | OVCAR-8 ovarian 94.6% | OVCAR-4 ovarian 93.1% | SK-OV-3 ovarian 87.9% | IGROV1 ovarian 61.3% | OVCAR-3 ovarian 97.2% | HS 578T breast 85% | NCI/ADR-RES ovarian 94.1%

N=C(N)c1ccc(-c2ccc(-c3ccc4ccccc4c3)s2)s1
inactive: SK-MEL-2 melanoma 101% | EKVX NSCLC 51.8% | UO-31 renal 55.6% | TK-10 renal 19% | ACHN renal 25.7% | CAKI-1 renal 59.2% | A498 renal 66.6% | SK-OV-3 ovarian 95.7% | HS 578T breast 91.6%
active: SN12C renal -62.2% | CCRF-CEM leukemia -27.8% | MOLT-4 leukemia -46.7% | RPMI-8226 leukemia -18.3% | OVCAR-8 ovarian 3.43% | OVCAR-5 ovarian -0.924% | OVCAR-4 ovarian -21.3% | IGROV1 ovarian 5.62% | OVCAR-3 ovarian -76.1% | NCI/ADR-RES ovarian -42%

CSc1nc(NCc2ccccc2)c(C#N)c(-c2cccc([N+](=O)[O-])c2)n1
inactive: SK-MEL-2 melanoma 102% | EKVX NSCLC 85.4% | SN12C renal 93.2% | UO-31 renal 78.3% | TK-10 renal 124% | ACHN renal 95.6% | CAKI-1 renal 75.4% | A498 renal 66.1% | CCRF-CEM leukemia 99.7% | MOLT-4 leukemia 103% | RPMI-8226 leukemia 100% | OVCAR-8 ovarian 95% | OVCAR-5 ovarian 90.7% | OVCAR-4 ovarian 88.5% | SK-OV-3 ovarian 97.1% | IGROV1 ovarian 99.9% | OVCAR-3 ovarian 111% | HS 578T breast 92% | NCI/ADR-RES ovarian 95.2%

COc1cc(C(=O)Oc2ccccc2OC(=O)c2cc(OC)c(OC)c(OC)c2)cc(OC)c1OC
inactive: SK-MEL-2 melanoma 115% | EKVX NSCLC 95.7% | SN12C renal 98.4% | UO-31 renal 84.5% | TK-10 renal 98.4% | ACHN renal 93.9% | CAKI-1 renal 91.6% | A498 renal 108% | CCRF-CEM leukemia 97.2% | MOLT-4 leukemia 114% | SR leukemia 103% | RPMI-8226 leukemia 76.2% | OVCAR-8 ovarian 92.1% | OVCAR-4 ovarian 105% | SK-OV-3 ovarian 84.9% | IGROV1 ovarian 101% | NCI/ADR-RES ovarian 95.7%

COc1ccc(-c2nc3ccc(-c4nc5ccc(N6CCN(c7ccc(F)cc7)CC6)cc5[nH]4)cc3[nH]2)cc1OC
active: RPMI-8226 leukemia 4.42%
inactive: SK-MEL-2 melanoma 109% | EKVX NSCLC 99.6% | SN12C renal 80.7% | UO-31 renal 89% | TK-10 renal 133% | ACHN renal 62.3% | CAKI-1 renal 84.6% | A498 renal 98.3% | CCRF-CEM leukemia 20.9% | MOLT-4 leukemia 27.9% | OVCAR-8 ovarian 62.6% | OVCAR-5 ovarian 96.1% | OVCAR-4 ovarian 80.5% | SK-OV-3 ovarian 80.6% | IGROV1 ovarian 72.8% | OVCAR-3 ovarian 90.4% | HS 578T breast 74.8% | NCI/ADR-RES ovarian 81.3%

Cn1c(NCCc2ccc(O)c(O)c2)nc2c1c(=O)n(Cc1ccc(Br)cc1)c(=O)n2C
inactive: SK-MEL-2 melanoma 89.8% | EKVX NSCLC 79.9% | SN12C renal 72.7% | UO-31 renal 30% | TK-10 renal 68.8% | ACHN renal 32.9% | CAKI-1 renal 74.7% | A498 renal 106% | CCRF-CEM leukemia 23% | MOLT-4 leukemia 29.3% | SR leukemia 61.6% | OVCAR-8 ovarian 71.9% | OVCAR-5 ovarian 99.4% | OVCAR-4 ovarian 53.2% | SK-OV-3 ovarian 75.5% | IGROV1 ovarian 37.7% | HS 578T breast 95.3% | NCI/ADR-RES ovarian 82.5%

CCOC(=O)n1cc(-c2nonc2-c2cn(C)c3ncccc23)c2cc(F)ccc21
inactive: SK-MEL-2 melanoma 92.8% | EKVX NSCLC 67.3% | SN12C renal 79.8% | UO-31 renal 57.5% | TK-10 renal 80.8% | ACHN renal 74.9% | CAKI-1 renal 54.8% | A498 renal 94.8% | CCRF-CEM leukemia 85% | MOLT-4 leukemia 66.7% | SR leukemia 84% | RPMI-8226 leukemia 58.3% | OVCAR-8 ovarian 84.5% | OVCAR-4 ovarian 55.3% | SK-OV-3 ovarian 85.8% | IGROV1 ovarian 56.3% | OVCAR-3 ovarian 77.6% | HS 578T breast 79.4% | NCI/ADR-RES ovarian 74%

O=C1Nc2cc(-c3ccc(O)cc3)ccc2/C1=C/c1ccc[nH]1
active: SK-MEL-2 melanoma 2.16% | UO-31 renal -3.39% | ACHN renal 4.81% | CAKI-1 renal 2.43% | A498 renal -3.08% | CCRF-CEM leukemia 6% | MOLT-4 leukemia 7.4% | RPMI-8226 leukemia 3.47% | SK-OV-3 ovarian 8.32% | OVCAR-3 ovarian 4.63% | NCI/ADR-RES ovarian -1.85%
inactive: EKVX NSCLC 12% | SN12C renal 13.6% | TK-10 renal 17.7% | OVCAR-8 ovarian 12.3% | OVCAR-5 ovarian 19% | OVCAR-4 ovarian 26.3% | IGROV1 ovarian 13% | HS 578T breast 18.1%
